Our source for the growth values is PubChem BioAssay (NCI).

This is part of a sample that, as a whole, favours compounds with a hit. Of some 83,000 tested, about 20% had one in any assay.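 Testing used 96-well plates and a 48-hour single-concentration exposure. Example: -40 means 40% of the starting cells died.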 Active and inactive are the calls of the source. The calls were made as follows: active = growth percent below 10; inactive = the rest.

For the experiment, the system named is NCI-H322M lung. Kind of experiment: NCI-60 one-dose screen, 48 h (100 = growth as untreated, 0 = no growth, -100 = all killed). The conditions noted are these: 10 µM unless noted.
Take `COc1cc(C2CC(c3cc(OC)c(OC)c(OC)c3)=NN2C(C)=O)ccc1OCc1ccccc1` (configuration not stated): the growth is 59.8% (inactive). Turning to `Cc1cc(N=C2NC(=O)CS2)n[nH]1`, the growth is 95.5% (inactive).

As for `C=C1CC[C@@H]2[C@]3(C)COC(c4cn[nH]c4-c4ccc(OC)cc4)O[C@@H]3CC[C@@]2(C)[C@@H]1C/C=C1/C(=O)OCC1O` (some centres not stated), the growth was 32.6% (inactive).

Turning to `COc1cc2c(c(OC)c1OC)C(=O)CC(c1cccc(NC(=O)c3cc(N)ccc3Cl)c1)O2` (configuration not stated), the growth is 89% (inactive). As for `O=C(N=Nc1c(O)[nH]c2ccc(Cl)cc12)c1ccc2nc(-c3ccccc3)[nH]c2c1`, the figure is 15.8% (inactive); as for `CNC(=O)c1cc(Oc2ccc3nc(NC(=O)Nc4cccc(OC(F)(F)F)c4)sc3c2)ccn1`, 47.8% (inactive); as for `COc1cc2c(c(OC)c1OC)C(=O)CC(c1cccc(NC(=O)c3cc([N+](=O)[O-])ccc3Cl)c1)O2` (configuration not stated), 55.7% (inactive). As for `COc1ccc(C2=NN(C(C)=O)C(c3ccc(OCc4ccc(Cl)cc4)c(OC)c3)C2)cc1OC` (configuration not stated), the figure is 81.9% (inactive).

Turning to `COc1ccc2cc([C@H](C)C(=O)N/N=C/c3ccc(Br)cc3)ccc2c1`, the growth is 98.2% (inactive). Next, `CCCCCCCCc1ccc(C(=O)Nc2ccc(C)cc2C(=O)O)cc1C`: 99.3% (inactive); `CSc1ccccc1NC(=O)c1ccc2nn(/C(C#N)=C/c3ccccn3)nc2c1`: 25.3% (inactive). Next, `COCOc1ccc2c(=O)c(C)c(C(=O)N[C@@H](Cc3ccccc3)C(O)C(=O)NCCc3ccc(OC)cc3)oc2c1` (some centres not stated): 103% (inactive); `CSc1ccc(C(=O)Nc2ccc3nnn(/C(C#N)=C/c4ccccn4)c3c2)cc1`: 57.9% (inactive); `COc1ccc(NC(=O)Cn2c(/C=C/c3cccc([N+](=O)[O-])c3)nc3ccccc3c2=O)cc1`: 90.7% (inactive). As for `CC1(C)CC[C@]2(C(=O)Nc3ccc(Br)cc3)CC[C@]3(C)C(=CCC4[C@@]5(C)C[C@@H](O)[C@H](O)[C@@](C)(CO)C5CC[C@]43C)C2C1` (some centres not stated), the figure is 54.5% (inactive); as for `N#Cc1c(-c2cccc(Cl)c2Cl)cc(-c2c[nH]c3ccccc23)[nH]c1=O`, 76.5% (inactive). For the compound `O=c1onc(-c2cc3ccccc3nc2Cl)n1-c1cccc2ccccc12`, the growth is 76.4% (inactive). For the compound `CCN(CC)CCOc1ccc(Nc2ncc3cc(-c4ccc(O)c(C#N)c4)c(=O)n(C)c3n2)cc1`, the growth is 96.9% (inactive). As for `Cc1ccc(NC(=O)[C@]23CCC(C)(C)CC2C2=CCC4[C@@]5(C)C[C@@H](O)[C@H](O)[C@@](C)(CO)C5CC[C@@]4(C)[C@]2(C)CC3)cc1` (some centres not stated), the figure is 69.3% (inactive); as for `N#Cc1c(NCc2ccccc2)n[nH]c1Nc1ccccc1`, 65.1% (inactive).

In the case of `CCCSc1nc(NCCc2c[nH]c3ccccc23)c(C#N)c(-c2ccc(OC)cc2)n1`, the growth is 89% (inactive). Next, `O=C(NNc1ccccc1)n1c(=O)c2ccccc2c(=O)n1-c1ccccc1`: 98.8% (inactive).

As to `COc1cc(C2CC(c3cc(OC)c(OC)c(OC)c3)=NN2C(C)=O)ccc1OCc1ccc(F)cc1` (configuration not stated), the growth was 66.1% (inactive).

As to `CN1CCN(Cc2ccc(C(=O)Nc3cccc(C#Cc4cccc5[nH]nc(N)c45)c3)cc2C(F)(F)F)CC1`, the growth was -98.3% (active). Consider `COc1ccc(C(=O)/C=C/c2cccc3ccccc23)cc1S(N)(=O)=O`, for which the growth is 14.8% (inactive). As for `O=C(/C=C/c1ccc(O)c(O)c1)NC1CCOC1O` (configuration not stated), the figure is 105% (inactive); as for `C=C1CCC2C3(C)COC(c4ccccc4F)OC3CCC2(C)C1CC(O)C1=CCOC1=O` (configuration not stated), 99.5% (inactive). Next, `COc1cc(/C=C/C(=O)c2ccc(C)cc2)ccc1Oc1nc(Nc2ccc(F)cc2)nc(N(C)C)n1`: 74.1% (inactive). As for `COc1cc2oc(-c3cccc(C(=O)Nc4ccc(Cl)cc4)c3)cc(=O)c2c(OCCNC(=O)[C@@H](N)CCC(=O)O)c1OC`, the figure is 79.8% (inactive). Regarding `C=C1CCC2C3(C)COC(c4ccc(F)cc4)OC3CCC2(C)C1CC(O)C1=CCOC1=O` (configuration not stated), the growth was 82.1% (inactive). Take `Cc1ccc(C(SCCNCc2cc(N(C)C)ccn2)(c2ccccc2)c2ccccc2)cc1`: the growth is 23.1% (inactive).

Turning to `COc1ccc(-c2c(Nn3cnnn3)no[n+]2[O-])cc1`, the growth is 63.5% (inactive). For `CC1=C(C(=O)c2ccccc2)C(c2cccc3ccccc23)n2c(nc3ccccc32)N1` (configuration not stated), the growth is 87.5% (inactive).

Regarding `CC1(C)CC[C@]2(C(=O)Nc3ccccc3)CC[C@]3(C)C(=CCC4[C@@]5(C)C[C@@H](O)[C@H](O)[C@@](C)(CO)C5CC[C@]43C)C2C1` (some centres not stated), the growth was 89.7% (inactive). As for `O=C(N/N=C/c1ccc(-c2ccc(O)cc2)o1)c1[nH]c2ccc(Br)cc2c1-c1ccccc1`, the figure is 17.4% (inactive); as for `CC(=O)Nc1ccc(-c2cn(-c3cccc(C(=O)Nc4ccc(N5CCN(C)CC5)cc4)c3)nn2)cn1`, 96.2% (inactive). On to `COc1cc2oc(-c3cccc(NC(=O)[C@H](Cc4ccccc4)NC(=O)OC(C)(C)C)c3)cc(=O)c2c(OC)c1OC`, for which the growth is 46.1% (inactive).
